The list is not random: actives were taken first. Their share in the collection is about 2.8%.
DRD3 agonist: D3 dopamine receptor (human) agonism. D3R DiscoveRx beta-arrestin cells, luminescence, 90 min. 410,000 compounds, 0.58% hits. max activation, %. P35462; in the data active = max activation above about 30%; note: 0% is about no effect
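Agonist-mode cell screen: cells plated at 1500/well and incubated overnight at 37 °C, then exposed to library compounds for 90 min at 37 °C. Detection reagent was added for 30–60 min at room temperature, and luminescence was read.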
D3 antag: D3 dopamine receptor (human) antagonism. 360,000 compounds, 2.5% hits. max response, negative = inhibition, %. D3R cells, DiscoveRx beta-arrestin luminescence, antagonist mode; stronger effect = lower value; in the data active = max response below about -50%; inconclusive = no clear call, values can overlap the other calls; note: % is set by controls: 0 for no effect and ±100 for the full control effect
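Cells expressing the human receptor were seeded at 1500 cells/well, incubated overnight at 37 degrees C in 5% CO2, then exposed to library compounds with dopamine controls for 90 minutes at 37 degrees C before luminescent detection.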
PTHR1 agonist: PTHR1 (human) receptor agonism; Q03431; HEK293 GP2 PTHR1 cells, GloSensor cAMP luminescence, 1 h; Potency, µM (series often up to 115 µM), without a hit: at the top dose activation, most hits filed as activators; 410,000 compounds, 0.075% hits; note: potency is the fitted concentration of half-maximal effect; nearly all actives have a fitted effect of over 55% in size
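HEK-293-derived GP2 cells expressing PTHR1 and a GloSensor cAMP reporter, 3,000/well, plated overnight, given luciferin plus IBMX (each 0.5 mM as added) for 1 h at 37 °C, then compound for 1 h at 37 °C. Luminescence was read after 15 min at room temperature.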
CBFb RUNX1 block: inhibitors of human CBF-beta and RUNX1 interaction; AlphaScreen CBFb-His/RUNX1-biotin binding, biochemical; Potency, µM (top dose mostly 59.8 µM), without a hit: top-dose activity, negative = inhibition, hits mostly inhibitors; 230,000 tested, under 10 active; note: % of control where 0% means no effect
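Bead-based AlphaScreen assay; binding partners His-tagged CBF-beta and biotinylated RUNX1 at 30 nM each. Compound exposure 15 min after a 20-min protein preincubation; bead step 90 min; all steps at room temperature.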
MBNL1-CUG inh: blocks human MBNL1 binding to CUG repeat RNA | Q9NR56 | TR-FRET MBNL1-His/biotin-(CUG)12 binding, 665/545 ratio | Potency, µM (highest dose often 57.5 µM), for inactives: at the highest dose activity change, negative = inhibition, hits mostly inhibitors | 280,000 compounds, 0.036% hits | AID 2675; active = well fitted inhibition curve with a large enough effect in the signal ratio, with a control signal flat, not every such curve was filed as active; inconclusive = small, poorly fitted or top-dose-only effect, or effect the other way, or a change in a side signal; inactive = no such curve, though single readings can be large or run the other way; the % refers to the signal ratio; note: potency is the fitted concentration of half-maximal effect; % is set by controls: 0 for no effect and ±100 for the full control effect
Target sequence (Q9NR56 whole entry, looked up): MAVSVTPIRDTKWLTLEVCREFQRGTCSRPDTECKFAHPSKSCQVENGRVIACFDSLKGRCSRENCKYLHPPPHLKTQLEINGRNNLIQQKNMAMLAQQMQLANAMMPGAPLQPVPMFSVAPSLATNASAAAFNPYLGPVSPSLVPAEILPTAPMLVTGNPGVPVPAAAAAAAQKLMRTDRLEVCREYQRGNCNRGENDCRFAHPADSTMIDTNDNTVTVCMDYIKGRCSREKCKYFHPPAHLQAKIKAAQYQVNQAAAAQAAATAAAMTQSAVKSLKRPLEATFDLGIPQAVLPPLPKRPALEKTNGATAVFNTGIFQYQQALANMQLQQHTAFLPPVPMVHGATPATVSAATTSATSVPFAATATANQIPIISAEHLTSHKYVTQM
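MBNL1-His + Biotin-(CUG)12, cpd titration 92 nM–58 uM; Tb anti-His Ab 0.055 ng/ul, SA-XL665 5 nM (final); 60 min RT; ratiometric 665/545 nm, Ex 340 nm; normalized to buffer and full-complex controls.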
Integrin act MD: activates integrin-mediated alleviation for muscular dystrophy. AID 624291. Potency, µM (highest dose often 38.3 µM), for inactives: at the top dose activation, most hits filed as activators. alpha7betagal myoblasts, beta-gal FDG fluorescence, 48 h. 350,000 compounds, 0.064% hits;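 note: potency is the fitted concentration of half-maximal effect; 100% = response of the positive control SU9516; nearly all actives have a fitted effect of over 60% in size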
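Alpha7betagal+/- myoblasts (passage 13) were plated 16-24 hr, then exposed to compounds (1:260 dilution of DMSO stock) for 48 hours at 37C. After MPER lysis, β-galactosidase reporter activity was read as FDG fluorescence (ex 480/em 540) after 30 minutes.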
Active calls of the source: *; i = inactive; ? = inconclusive; nt = no result given; [ ] = dose if it differs, or a comment. Unless noted, calls come from the whole dose curve; as a rule, active = well fitted curve in the direction sought with a large enough effect; inconclusive = small, poorly fitted or top-dose-only effect, or another doubt; inactive = no such curve, though single readings can be large; an effect the other way counts as inactive or inconclusive.

SMILES	DRD3 agonist	D3 antag	PTHR1 agonist	CBFb RUNX1 block	MBNL1-CUG inh	Integrin act MD
CCOc1ccc2nc(Nc3nc(CSc4nnnn4-c4ccccc4)cc(=O)[nH]3)nc(C)c2c1	2	21	i	2%	-2%	8%
CCOC(=O)Cc1csc(NS(=O)(=O)c2ccc3c4c(cccc24)C(=O)N3CC)n1	0	-66*	0%[57.5 µM]	-4%	?	13%
COc1ccc(OCC(=O)N2CCC3(CC2)CC(=O)c2ccccc2O3)cc1	2	0	-3%	nt	nt	-16%
C(=C\c1ccccc1)/CN1CCN(C(c2ccnc3ccccc23)c2nnnn2C2CCCCC2)CC1 (stereo not drawn)	-16	?	12%	nt	nt	nt
Cc1nc(SCCCSc2n[nH]c(C)n2)n[nH]1	-9	-69*	2%[57.5 µM]	-1%	-6%	7%
CCN1CCCC(OC(=O)C(c2ccccc2)c2ccccc2)C1 (stereo not drawn)	-83	-53*	0%	14%	nt	nt
O=C(ONC(=O)C1CCCCC1C(=O)NOC(=O)c1ccccc1)c1ccccc1 (stereo not drawn)	82*	145	-9%	nt	nt	-15%
N/C(=N\OC(=O)c1cnn(-c2ccccc2)c1C(F)(F)F)c1ccc(C(F)(F)F)cc1	0	4	-9%	10%	-4%	-2%
Cc1ccc(C)c(NC(=S)c2ccc3ccccc3n2)c1	-5	9	-13%	nt	?	3%
COc1cc(OC)c2c(-c3ccccc3)cc(=O)oc2c1C(CCN1CCCCC1)c1ccc2c(c1)OCO2 (stereo not drawn)	-30	?	i	-29%	4%	-7%
CC1CCC(C(C)C)C(OC(=O)Cn2c(-c3ccccc3)[n+](C)c3ccccc32)C1 (stereo not drawn)	-21	-19	-32%	-1%	?	-9%
O=C(O)c1cccc(S(=O)(=O)N2CCC(n3nnc4cc(C(F)(F)F)ccc43)CC2)c1	-14	-76*	-1%	nt	-13%	11%
Cc1cccc(N=C2NC(=O)/C(=C/c3cccnc3)S2)c1C	-4	-61*	-34%	2%	-1%	?
CC(=O)c1c(C)[nH]c(C(=O)NCCN2CCC(C)CC2)c1C	-19	-51*	-1%[57.5 µM]	7%	2%	14%
COc1cc(NC(=O)NCC2CCN(Cc3ccccc3Cl)CC2)cc(OC)c1OC	-12	-7	?	nt	-3%	8%
N#Cc1c2ccc(O)cc2n2ccccc12	43*	66	-25%	27%	nt	i
COc1cc(/C=C2\S/C(=N/S(=O)(=O)c3ccccc3)NC2=O)c([N+](=O)[O-])cc1OC	-4	-88*	0%	-6%	?	38%
COc1cc(NC(C)CCCN)c2ncccc2c1 (stereo not drawn)	2	-68*	i	-2%	nt	nt
CN1CCc2nc(SCc3ccc(Cl)cc3)c(C#N)c(-c3cccs3)c2C1	-38	-60*	-22%	nt	nt	-1%
COC(=O)c1ccc(CSc2nc3c(cnn3-c3ccc(C)cc3)c(=O)[nH]2)o1	35*	20	4%[57.5 µM]	-4%	-6%	-13%
Cc1nc2ccc(NC(=O)c3ccc(Cl)c([N+](=O)[O-])c3)cc2s1	3	13	-20%	-8%	-7%	4%
CCN1CCN(C(C(=O)NC2CCCCC2)c2ccc(Cl)cc2)CC1 (stereo not drawn)	-9	-60*	i	0%	0%	20%
CN(CC(=O)Nc1ccc(Cl)cc1)C(=O)c1cccc(S(=O)(=O)NCc2ccccc2)c1	-31	-64*	-3%	nt	-2%	29%
COCCN1C(=O)c2ccccc2C(C(=O)N2CCN(c3ccccn3)CC2)C1c1ccc(F)cc1 (stereo not drawn)	-6	-51*	-13%	-2%	-6%	0%
CC(N=Cc1cc([N+](=O)[O-])ccc1O)c1ccccc1 (stereo not drawn)	-4	-52*	-33%	-5%	?	1%
CC(=O)Nc1cccc(-c2cc(C)c3cc4c(cc3n2)OCO4)c1	-2	7	-61%	nt	?	18%
CCOc1ccc(CN2CCN(Cc3cnn(CC)c3C)CC2CCO)cc1 (stereo not drawn)	2	3	i	17%	-17%	1%
Cc1cc(-c2nn(-c3ccccc3F)cc2CN2CCC(C(N)=O)CC2)c(C)s1	-19	?	-10%	19%	6%	?
